# Screens (PubChem)
# WRN inhibitor = blocks human WRN helicase; Q14191; 360,000 compounds, 0.46% hits; WRN helicase unwinding, fluorescent forked duplex, kinetic; Potency, µM (top dose mostly 114 µM), for the others: top-dose activity change, negative = inhibition, actives largely listed as inhibitors; further: potency means the concentration at half of the fitted maximal effect; on the % scale 0 is the no-effect control and ±100 the full control effect; nearly all actives have a fitted effect of over 55% in size
#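 Kinetic red-fluorescence monitoring (525/598 nm) tracks WRN helicase activity after 100 nM fluorophore-quencher forked duplex and 2 mM ATP are added to 20 nM enzyme pretreated 15 min at room temperature with compound.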
# PI5P4K alpha inh = inhibitors of human PI5P4K alpha. max response, %. 330,000 compounds, 1.2% hits. P48426. PI5P4Kalpha enzyme, ADP-Glo luminescence, 60 min; hits give low values; active means max response of -50% or lower; inconclusive means between -30% and -50%; inactive means -30% or higher; further: value at the top dose of about 77 µM; on the % scale 0 is the no-effect control and ±100 the full control effect
#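 Compounds were pin-transferred onto PI5P4Kalpha and substrate in HEPES pH 7.4 buffer with EGTA, CHAPS and 5% DMSO. ATP (5 microM final) started the reaction, which ran 60 minutes at room temperature before ADP-Glo detection.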
# FEN1 inhibitor = human FEN1 inhibition; P39748; Recombinant FEN1 flap cleavage, fluorescence, 15 min; Potency, µM (series often up to 114 µM), for the others: at the top dose activity change, negative = inhibition, hits mostly inhibitors; 390,000 compounds, 0.35% hits; AID 588795; further: potency means the concentration at half of the fitted maximal effect; on the % scale 0 is the no-effect control and ±100 the full control effect; nearly all actives have a fitted effect of over 65% in size
#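 With each library titrated from low to high concentration, compounds met 10 nM FEN1 for 15 min at room temperature before 50 nM substrate was added; readings at 0 and 15 min fed four-parameter Hill curve fits.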
# TDP1 block = TDP1 (human) enzyme inhibition; Q9NUW8; recombinant TDP1, AlphaScreen DNA substrate cleavage; Potency, µM (series often up to 130 µM), without a hit: top-dose activity change, negative = inhibition, actives largely listed as inhibitors; 350,000 compounds, 0.28% hits; AID 485290; further: potency means the concentration at half of the fitted maximal effect; on the % scale 0 is the no-effect control and ±100 the full control effect; nearly all actives have a fitted effect of over 40% in size
#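 E. coli-derived human Tdp1, 1 nM final. Cpd preinc 15 min RT; substrate 15 nM final, 5 min RT; AS bead mix 10 ug/ml final, 10 min RT. Signal loss = tyrosine-FITC cleavage. No-enzyme wells = max signal.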
# Tb PGK inh = blocks T. brucei phosphoglycerate kinase. Potency, µM (highest dose often 57.5 µM), inactives show at the top dose activity change, negative = inhibition, usual class: inhibitors. PGK/GAPDH coupled, Kinase-Glo luminescence, 60 min. AID 602233. P07378. 380,000 compounds, 0.043% hits; further: potency means the concentration at half of the fitted maximal effect; on the % scale 0 is the no-effect control and ±100 the full control effect; nearly all actives have a fitted effect of over 60% in size
#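 Luminescent ATP detection (Kinase-Glo Plus) follows a 60-minute room-temperature incubation, with wells lacking PGK as controls. Buffer: 100 mM TEA (pH 7.6), 5 mM MgCl2, 0.01% Tween-20. Coupling enzyme GAPDH (100 nM final) supplies unstable 1,3-BPG in-well.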
# Tb PFK inh-1 = inhibitors of T. brucei phosphofructokinase | T. brucei PFK, ADP-Glo luminescence | Potency, µM (titrated, usually from 57.5 µM), inactives show at the highest dose activity, negative = inhibition, actives largely listed as inhibitors | 330,000 compounds, 0.17% hits;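 further: potency means the concentration at half of the fitted maximal effect; 0% = uninhibited 1x PFK enzyme wells and -100% = no-enzyme wells; nearly all actives have a fitted effect of over 60% in size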
# Target sequence (O15648 whole entry, looked up): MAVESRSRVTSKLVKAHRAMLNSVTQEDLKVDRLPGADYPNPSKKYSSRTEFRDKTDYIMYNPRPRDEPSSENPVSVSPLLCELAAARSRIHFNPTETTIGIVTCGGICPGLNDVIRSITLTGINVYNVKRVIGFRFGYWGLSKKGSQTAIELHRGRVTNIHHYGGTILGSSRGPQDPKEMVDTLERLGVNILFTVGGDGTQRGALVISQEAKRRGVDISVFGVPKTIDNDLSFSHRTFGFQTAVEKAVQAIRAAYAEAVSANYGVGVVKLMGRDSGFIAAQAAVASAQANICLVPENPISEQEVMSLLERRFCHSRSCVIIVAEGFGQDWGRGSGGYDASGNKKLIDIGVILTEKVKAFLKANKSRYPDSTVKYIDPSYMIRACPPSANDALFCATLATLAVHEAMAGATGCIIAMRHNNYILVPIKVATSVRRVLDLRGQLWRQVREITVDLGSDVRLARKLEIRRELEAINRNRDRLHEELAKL
#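 In TEA buffer at pH 8.0 with 5 mM MgCl2, enzyme (1.25 nM) converted F6P (0.5 mM) and ATP (0.1 mM) for 45 min at room temperature. ADP product was read by luciferase luminescence.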
# Tb PFK KinaseGlo = Tb phosphofructokinase inhibition, orthogonal luminescence; shares compounds with Tb PFK inh-1; Tb PFK enzyme, ATP depletion, Kinase-Glo Plus luminescence; Potency, µM (titrated, usually from 57.5 µM), for the others: top-dose inhibition; 1,100 compounds, 47% hits; AID 504636; calls by dose curve; further: potency means the concentration at half of the fitted maximal effect; nearly all actives have a fitted effect of over 60% in size
# Tb PFK inh-2 = T. brucei PFK enzyme inhibition, hit validation; shares compounds with Tb PFK inh-1; purified T. brucei PFK, ADP-Glo luminescence, 45 min; Potency, µM (series often up to 57.5 µM), for inactives: top-dose activity change, negative = inhibition, hits mostly inhibitors; 1,100 compounds, 41% hits;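 further: potency means the concentration at half of the fitted maximal effect; plate controls were full PFK enzyme control for no effect and no enzyme control for full effect; nearly all actives have a fitted effect of over 60% in size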
# Active calls of the source: *; i = inactive; u = inconclusive; x = not tested or not shown; ! = a repeat was not active; [ ] = another dose, or the depositor's remark. Most compounds without a hit are left out; they make up all but 1.5% or so of the library. Unless noted, the call rests on the fitted dose curve; in most records, active means well fitted curve in the direction sought with a large enough effect; inconclusive means small, poorly fitted or top-dose-only effect, or another doubt; inactive means no such curve, though single readings can be large; an effect the other way counts as inactive or inconclusive.
SMILES,WRN inhibitor,PI5P4K alpha inh,FEN1 inhibitor,TDP1 block,Tb PGK inh,Tb PFK inh-1,Tb PFK KinaseGlo,Tb PFK inh-2
CCN1CCN(c2ccc(NC(=O)C(C)C)cc2Cl)CC1,-5%,0,-4%,0%,-2%,0%,x,x
CC1=C(C(=O)Nc2ccccc2C(F)(F)F)C(c2ccc(C)s2)NC(=S)N1 (centres undefined),-8%,4,9%,3%,5%,u,5%,4%
BrCC(Br)C1CCC(Br)C(Br)C1 (centres undefined),4%,10,7%,32µM*!,i,0%,x,x
Cc1ccc(N)cc1N,-2%,1,-7%,2%,2%,-6%,x,x
O=C(N/N=C\C=C\c1ccco1)C1COc2ccccc2O1 (centres undefined),-22%,u,9%,x,-6%,24µM*,21µM*,u
Cc1ccc(C(=O)NNC(=O)CNc2cccc(Cl)c2)cc1,6%,2,10%,5%,-10%,19µM*,12µM*,24µM*
Clc1ccc(CN2C3=NCCN3c3ccccc32)cc1Cl,13%,0,-9%,4%,-1%,6.7µM*,3µM*,6µM*
CCN(CC)c1ccc(SS(=O)(=O)O)cc1,u,-25,-1%,8%,-3%,19µM*,11µM*,12µM*
CCOP(=S)(OCC)Oc1ccc([N+](=O)[O-])cc1,x,x,x,1%,x,x,x,x
Cc1cc(OCC(=O)Nc2ccc(S(=O)(=O)N3CCN(C)CC3)cc2)ccc1Cl,2%,2,13%,5%,-11%,27µM*,u,u
N#Cc1nc(-c2cccc3ccccc23)oc1NCC#CCOC(=O)c1cccs1,x,x,x,x,x,21µM*,8.5µM*,27µM*
CCC(C)(C)O,x,x,x,6%,x,x,x,x
COc1nccnc1NS(=O)(=O)c1ccc(NCc2cc(Br)ccc2O)cc1,u,-9,4%,2%,-11%,u,u,-18%
Clc1cc(Cl)c(Cl)c(Cl)c1,x,x,x,1%,x,x,x,x
CCOP(=O)(C1=C(O)C(=O)C(C(C)(C)C)=CC1=O)c1ccccc1 (centres undefined),u,-17,-19%,0%,5%,1%,x,x
CN(C)c1cc(Cl)c2nonc2c1N,-2%[11.6 µM],-10,u,5%,-5%,u,21µM*,u
Cc1ccc(-n2c(N)c(C(=O)N3CCN(C)CC3)sc2=S)cc1,-20%,x,1%,3%,-7%,13µM*,3.8µM*,9.5µM*
COc1cc(/C=C2\C(=O)NC(=O)N(c3ccccc3)C2=O)c([N+](=O)[O-])cc1OC,u,-28,0%,5%,-2%,0%,x,x
Cn1c(-c2ccccc2)c(P(=S)(c2ccccc2)c2ccccc2)c2ccccc21,x,x,x,0%,x,x,x,x
Oc1cccc2cccnc12,x,x,-11%,11%,x,1%,x,x
C=CCNC(=S)Nc1ccc(OC(=O)Nc2ccc(Cl)c(Cl)c2)cc1,8%,16,3%,x,-9%,13µM*,21µM*,27µM*
